High-throughput results: PubChem, National Center for Advancing Translational Sciences (NCATS)
In the library only some 21% were active in any assay of this set; here they are far more common.
Pf growth 96h: P. falciparum growth inhibition at 96 hours | P. falciparum luciferase reporter growth, 96 h | Potency, µM (titrated, usually from 28.7 µM), inactives show at the top dose activity change, negative = inhibition, hits mostly inhibitors | actives 6.9% (n = 320,000); also: potency is read from the fitted curve at half-maximal effect; % is scaled to controls: 0 for no effect and ±100 for the full control effect
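Luminescence readout: decreased luciferase signal marks inhibited growth of reporter-expressing P. falciparum in infected red cells (2% hematocrit, 0.05% parasitemia final), exposed to compound two generations (96 h, 37 C, 5% CO2).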
Shiga toxin inh: blocks Shiga toxin action in Vero cells. inhibition, % at 38.7 µM. Vero cells, Shiga toxin protein synthesis inhibition reporter. actives 9.2% (n = 290,000); in the data active = inhibition mostly above about 28%, no sharp cut-off; inactive = mostly below about 43%; also: 0% is about no effect
Pf growth 48h: P. falciparum growth inhibition at 48 hours (one generation) | Potency, µM (doses to about 28.7 µM), for inactives: top-dose activity change, negative = inhibition, actives largely listed as inhibitors | actives 5.9% (n = 310,000) | AID 504832 | P. falciparum luciferase growth in erythrocytes, 48 h; also: potency is read from the fitted curve at half-maximal effect; % is scaled to controls: 0 for no effect and ±100 for the full control effect
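Parasite viability was followed by luminescence of a genomically integrated firefly luciferase. Cultures held 0.1% parasitemia at 2% hematocrit (final), incubated under 5% CO2 at 37 C.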
CHX counter: counter-screen for Shiga toxin inhibitors: cycloheximide protein synthesis inhibition; cell reporter, cycloheximide protein synthesis inhibition counterscreen; max response, %; actives 12% (n = 300,000); AID 2314; in the data active = max response mostly above about 13%, no sharp cut-off; inactive = mostly below about 14%; also: read at 38.3 µM for the half of the compounds with a filed dose; 0% is about no effect
HCV inhibitor: blocks hepatitis C virus; Potency, µM (series often up to 41.8 µM), for the others: top-dose activity change, negative = inhibition, hits mostly inhibitors; actives 3.4% (n = 340,000); Huh7.5.1 HCVcc-Cre infection, luciferase reporter, 44 h; also: potency is read from the fitted curve at half-maximal effect; % is scaled to controls: 0 for no effect and ±100 for the full control effect
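1,000 cells/well; 4 h culture; + compound; + HCVcc-Cre (~0.5 moi); 44 h; luciferase substrate, RT 15 min; read 15 sec.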
HCMV antiviral: blocks human cytomegalovirus replication. HFF cells, HCMV-luciferase reporter, 72 h; hits give low values. activity change, negative = inhibition, % at 57.5 µM. actives 4.5% (n = 410,000). AID 1259415; in the data active = activity change below about -60%; inconclusive = no clear call, values can overlap the other calls; inactive = above about -39%; also: % is scaled to controls: 0 for no effect and ±100 for the full control effect
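Cell-based, HFFs, 1000 cells/well, 16 h 37C; cpds in DMSO + HCMV-luc, MOI 1 PFU/cell; 72 h 37C; OneGlo luminescence after 5 min RT; norm. to buffer vs Salinomycin 10uM.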
The depositor's hits bear a star. Unless noted, calls follow the shape of the dose curve; as a rule, active = well fitted inhibition curve with a large enough effect; inconclusive = small, poorly fitted or top-dose-only effect, or another doubt; inactive = no such curve, though single readings can be large or run the other way.

What do the screens show for `CCOC(=O)c1cc(NC(=O)Nc2ccccn2)c(C)nc1C`?
Pf growth 96h: 55%; Shiga toxin inh: 37; Pf growth 48h: 42%; CHX counter: 27*; HCV inhibitor: 1%; HCMV antiviral: -38

Results for Nc1ccccc1Oc1ccccc1 ?
Shiga toxin inh: -5; CHX counter: -1

What do the screens show for `Nc1cc(N)nc(SCC(=O)N2CCN(S(=O)(=O)c3ccccc3)CC2)n1`?
Pf growth 96h: inconclusive; Shiga toxin inh: 0; Pf growth 48h: -18%; CHX counter: -3; HCV inhibitor: 17%; HCMV antiviral: -6

Results for Cc1nn(C(=O)CNC(=O)c2ccccc2)c(C)c1C ?
Pf growth 96h: inconclusive; Shiga toxin inh: 47; Pf growth 48h: 46%; CHX counter: 38*; HCV inhibitor: 3%; HCMV antiviral: -17

How did Cc1ccc(N2CC(C(=O)Nc3ccccc3OC(F)F)CC2=O)cc1 (centres undefined) do in these assays?
Pf growth 96h: -27%; Pf growth 48h: inconclusive; HCV inhibitor: -12%; HCMV antiviral: 0

Results for COc1cccc(-c2nc(Oc3cc(C)cc(C)c3)c3ccccc3n2)c1O ?
Pf growth 96h: -6%; Shiga toxin inh: 23; Pf growth 48h: 30%; CHX counter: 13; HCV inhibitor: 6%

How did CCc1ccc(CNC(=O)c2nn(-c3ccc(OC)c(Cl)c3)c(=O)c3c2c2ccccc2n3C)cc1 do in these assays?
HCMV antiviral: 5

Results for O=C(NCCCn1ccnc1)/C(=C\c1ccc(Br)cc1)NC(=O)c1ccccc1F ?
Pf growth 96h: inconclusive; Shiga toxin inh: -8; Pf growth 48h: 7%; CHX counter: -3; HCV inhibitor: 11%; HCMV antiviral: 5

Results for O=c1[nH]n(-c2ccc(F)cc2)c2ncccc12 ?
Pf growth 96h: 1%; Shiga toxin inh: -9; Pf growth 48h: inconclusive; CHX counter: 9; HCV inhibitor: 16%; HCMV antiviral: -7

How did O=C(c1ccc(S(=O)(=O)Nc2ccccc2F)cc1)N1CCN(c2ccccn2)CC1 do in these assays?
HCV inhibitor: 4.5µM*; HCMV antiviral: -26

Results for Cn1cnnc1SCC(=O)NCCC(c1ccccc1)c1ccccc1 ?
Shiga toxin inh: -12; Pf growth 48h: 7%; CHX counter: -1; HCV inhibitor: -6%; HCMV antiviral: -14

What do the screens show for `CCOC(=O)Cn1c(=NC(=O)C(C)C)sc2c(C)cc(C)cc21`?
Pf growth 96h: inconclusive; Shiga toxin inh: 1; Pf growth 48h: 1.9µM*; CHX counter: -5; HCV inhibitor: 6%; HCMV antiviral: -17

What do the screens show for `CN(C(=O)c1cccc(Nc2ccc(-c3ccc4c(c3)OCCO4)nn2)c1)C1CCCCC1`?
Pf growth 96h: 39%; Shiga toxin inh: 64*; Pf growth 48h: inconclusive; CHX counter: 53*; HCV inhibitor: inconclusive; HCMV antiviral: -93*

What do the screens show for `O=C(O)c1cccnc1SC1CC(=O)N(c2ccccc2)C1=O` (centres undefined)?
Pf growth 96h: 1%; Shiga toxin inh: -3; Pf growth 48h: inconclusive; CHX counter: -3; HCV inhibitor: 15%; HCMV antiviral: -28

How did CCCc1nc2ccc(Br)cc2c(=O)n1-c1ccc([N+](=O)[O-])c(C(F)(F)F)c1 do in these assays?
Pf growth 96h: 34%; Shiga toxin inh: 20; Pf growth 48h: 12µM*; CHX counter: 10; HCV inhibitor: inconclusive; HCMV antiviral: -87*

How did CS(=O)(=O)N1CCC(n2c(C(F)(F)F)nc3cccnc32)CC1 do in these assays?
HCMV antiviral: -4

How did CCc1ccc(CCC(=O)Nc2ccc(Br)cc2)o1 do in these assays?
Pf growth 96h: inconclusive; Pf growth 48h: 1%; CHX counter: 3; HCV inhibitor: -20%; HCMV antiviral: -28

Results for CN(C(=O)c1cccc(NC(=O)Cc2ccc(NC(=O)C3CCN(C(=O)C4CC4)CC3)cc2)c1)C1CCCCC1 ?
HCV inhibitor: -16%; HCMV antiviral: 18
